Structures are written as SMILES. Among all 650,000 compounds or so, about 5,900 (0.91%) were called active. What follows is part of a selection rich in actives, with near analogues and random picks from the rest. Unmarked numbers belong to inactive results. No stated cut-off is given here; in the data, active means inhibition above about 50%; inactive means the rest.

Chain of Microphthalmia-associated transcription factor (Homo sapiens) (O75030 whole entry, looked up): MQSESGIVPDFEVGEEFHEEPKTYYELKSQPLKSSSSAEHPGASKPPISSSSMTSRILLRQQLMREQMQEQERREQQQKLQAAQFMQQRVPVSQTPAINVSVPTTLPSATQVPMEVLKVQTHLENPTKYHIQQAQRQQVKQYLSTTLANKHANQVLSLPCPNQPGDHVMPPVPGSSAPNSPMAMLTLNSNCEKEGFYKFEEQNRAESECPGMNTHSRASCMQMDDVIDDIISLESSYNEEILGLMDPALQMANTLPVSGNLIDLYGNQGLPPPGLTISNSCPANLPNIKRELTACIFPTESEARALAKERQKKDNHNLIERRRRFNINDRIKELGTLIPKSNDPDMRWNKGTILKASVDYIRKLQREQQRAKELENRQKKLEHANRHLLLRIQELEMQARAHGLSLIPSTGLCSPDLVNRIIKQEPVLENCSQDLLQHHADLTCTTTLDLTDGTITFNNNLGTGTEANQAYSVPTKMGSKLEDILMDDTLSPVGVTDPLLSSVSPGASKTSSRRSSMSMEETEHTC

This assay addresses Microphthalmia-associated transcription factor (Homo sapiens) (UniProt O75030). The experiment in a line: MITF inhibitors, primary screen, biochemical, AlphaScreen, human (AID 1259374).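 Further: 0% = vehicle wells with protein.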 Conditions: AlphaScreen MITF homodimerization, bead proximity signal; at 2.6 µM; hits give high values.
On to `COC(=O)c1ccc(C2C(C(=O)OCCOc3ccccc3)=C(C)NC3=C2C(=O)CCC3)cc1` (stereo not given), for which the inhibition is 0.05%.

Take `FC(F)(F)c1cc(-c2cnc3c(NCc4cccnc4)nccn23)cc(C(F)(F)F)c1`: the inhibition was -11.6%.

In the case of `CCCOc1cccc(C(=O)Nc2ccc3oc(-c4cccc5c(Br)cccc45)nc3c2)c1`, the inhibition was 3.22%.

`CCC(C)NCCOCCOc1c(OC)cccc1OC` (stereo not given): the inhibition is 17.3%.

Turning to `O=[N+]([O-])c1ccccc1CN1CCN(Cc2ccccc2C(F)(F)F)CC1`, the inhibition is 67.3% (active).

In the case of `COc1ccccc1NC(=O)Cn1cnc2sc(C(=O)Nc3nc4ccc(Br)cc4s3)c(C)c2c1=O`, the inhibition was 17.9%.

Consider `CCOC(=O)C1CCN(Cc2ccccc2F)CC1`, for which the inhibition is 26.1%.

For `COc1ccc(-c2nc3ccccc3[nH]2)cc1OC`, the inhibition was 10.1%.

As to `COc1ccc(OC)c(CN2CCc3nnc(C4CCCO4)n3CC2)c1` (stereo not given), the inhibition is 0.68%.

As to `CCCCC(=O)N1CCN(c2ccccc2OCC)CC1`, the inhibition was -2.97%.

On to `COc1cc(CN2CCN(Cc3ccccc3Cl)CC2)cc(OC)c1OC`, for which the inhibition is 74.9% (active).

Consider `Clc1ccc(Cl)c(N2Cc3cc4c(cc3C2)CN(c2cc(Cl)ccc2Cl)C4)c1`, for which the inhibition is 4.43%.

For the compound `CC1CCN(c2cc(NCC(=O)O)c3c4c(onc24)-c2ccccc2C3=O)CC1`, the inhibition was 51.3% (active).

Take `Cc1cccc(C(=S)N2CCOCC2)c1`: the inhibition was -19.2%.

For the compound `O=C(Nc1cccc(Cl)c1N1CCN(Cc2ccco2)CC1)c1ccc(Br)o1`, the inhibition is -6.95%.

For the compound `CCCCCOc1ccc(OC(=O)c2ccc(-c3ccc(CCC)cn3)cc2)cc1`, the inhibition is 57.3% (active).

For `NC(=O)c1ccccc1NC(=O)CCl`, the inhibition was 0.34%.

As for `COc1ccc(C(=O)N2CCc3c(nc(C)[nH]c3=O)C2)cc1Cn1nc(C)cc1C`, the inhibition is 4.03%.

For `CC(NCCCN1CCOCC1)C(=O)Nc1ccccc1` (stereo not given), the inhibition is 77.6% (active).

With `COCC(=O)Nc1ccc2nc(C)n(-c3ccc(F)cc3)c(=O)c2c1`, the inhibition was -0.07%.

In the case of `CCCN1CCc2nc(NC(=O)COc3ccc(Cl)cc3Cl)sc2C1`, the inhibition was 4.61%.

In the case of `COCCCNC(=O)Nc1ccc([N+](=O)[O-])cc1`, the inhibition is 6.26%.

Turning to `CCOc1ccccc1NC(=O)c1ccccc1NC(=O)c1ccc(OC)cc1`, the inhibition was -3.48%.

In the case of `Clc1cccc(CN2CCN(C3CCCC3)CC2)c1`, the inhibition is 67.8% (active).

For the compound `COc1cc(Nc2ncnc3c2nc(N2CCN(Cc4ccc5c(c4)OCO5)CC2)n3C(C)C)cc(OC)c1OC`, the inhibition is 5.48%.

As to `Cc1ccc(S(=O)(=O)N2CCN(Cc3ccc(F)cc3)CC2)cc1`, the inhibition was 49.5%.

In the case of `NCC1CCN(Cc2ccccc2Cl)CC1`, the inhibition was 21.9%.

On to `c1ccc(CN2CCC(N=C3NN=C(c4ccc5c(c4)OCCO5)CS3)CC2)cc1`, for which the inhibition is -10.7%.

Regarding `COc1cccc(C(=O)NC(c2cccc([N+](=O)[O-])c2)c2cc(Cl)c3cccnc3c2O)c1` (stereo not given), the inhibition was 4.72%.

Turning to `O=S(=O)(c1ccc(F)cc1)N1CCN(Cc2ccccc2F)CC1`, the inhibition was 3%.

For the origin of these results see PubChem BioAssay AID1259374 (The Scripps Research Institute Molecular Screening Center, 2018).
